# Source: PubChem
# An excerpt weighted towards active compounds, which were near 4.8% of everything screened.
# Calb FLC: affects C. albicans growth with fluconazole; C. albicans CaCi-2 (fluconazole-resistant clinical isolate) + fluconazole, Alamar Blue growth, 48 h; growth inhibition, % (concentration not given with the values); 300,000 tested, 0.57% active; AID 1979;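 active = growth inhibition above about 58% in most replicates, limit read from the data, passing the limit was not always enough; inconclusive = exactly half the replicates above a set limit; inactive = most replicates below a set limit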;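 also: all wells also contain fluconazole at 8 µg/ml as a sub-toxic cotreatment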
# Mdm2-MdmX inh: human Mdm2/MdmX binding inhibition; O15151+Q00987; SaOS-2 split-luciferase Mdm2/MdmX complementation, luminescence; inhibition, % at 8 µM; 330,000 tested, 3% active; AID 485346;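 active = inhibition of at least 50% at 8 µM in the primary screen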
# Target sequence (O15151 whole entry, looked up): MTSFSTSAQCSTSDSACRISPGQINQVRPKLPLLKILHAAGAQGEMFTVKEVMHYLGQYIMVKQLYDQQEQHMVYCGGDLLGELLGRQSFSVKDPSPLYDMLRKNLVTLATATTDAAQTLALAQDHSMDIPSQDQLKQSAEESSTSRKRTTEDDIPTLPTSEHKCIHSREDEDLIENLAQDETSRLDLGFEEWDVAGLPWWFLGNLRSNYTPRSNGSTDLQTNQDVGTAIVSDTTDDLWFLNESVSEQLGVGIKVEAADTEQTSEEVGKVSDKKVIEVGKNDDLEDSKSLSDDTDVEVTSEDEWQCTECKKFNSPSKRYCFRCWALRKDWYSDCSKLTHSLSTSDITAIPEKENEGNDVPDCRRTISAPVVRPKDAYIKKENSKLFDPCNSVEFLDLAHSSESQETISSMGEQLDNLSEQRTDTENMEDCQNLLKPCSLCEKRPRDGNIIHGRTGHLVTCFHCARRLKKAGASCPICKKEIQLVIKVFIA
# Target sequence (Q00987 whole entry, looked up): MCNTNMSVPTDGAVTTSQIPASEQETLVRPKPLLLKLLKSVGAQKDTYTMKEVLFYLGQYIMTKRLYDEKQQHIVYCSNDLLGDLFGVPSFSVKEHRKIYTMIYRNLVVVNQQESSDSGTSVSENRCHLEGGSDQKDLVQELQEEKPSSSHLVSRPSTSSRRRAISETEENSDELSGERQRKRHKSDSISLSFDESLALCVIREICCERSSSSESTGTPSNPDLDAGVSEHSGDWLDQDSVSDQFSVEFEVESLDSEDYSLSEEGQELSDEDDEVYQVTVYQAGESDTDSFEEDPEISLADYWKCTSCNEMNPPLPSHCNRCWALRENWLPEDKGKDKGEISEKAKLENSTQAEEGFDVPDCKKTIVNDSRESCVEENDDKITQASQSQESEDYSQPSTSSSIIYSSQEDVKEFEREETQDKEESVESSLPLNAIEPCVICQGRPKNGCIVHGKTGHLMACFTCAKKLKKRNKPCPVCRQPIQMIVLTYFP
# CSC inhib: cancer stem cell inhibition; cancer stem cell-like cells viability, luminescence; inhibition, % at 7.5 µM; 300,000 tested, 1.1% active; AID 2717; in the data active = inhibition above about 75%; inconclusive = no clear call, values can overlap the other calls; tested in HMLE shEcad cells
# MPTP block: blocks calcium-induced mitochondrial swelling; AID 602449; isolated mouse mitochondria, Ca2+ swelling absorbance, 30 min; inhibition, % at 10 µM; 360,000 tested, 1.4% active;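 active = inhibition of 50% or more, scaled per plate between neutral and stimulator controls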
# Beta cell apopt: beta cell apoptosis inhibition. INS-1E cytokine-induced death, ATP luminescence, 48 h; percent of positive-control rescue, neutral wells zero. protection from apoptosis, % (test concentration not listed). 300,000 tested, 0.8% active;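 active = Every replicate reaches about 75%, or at least half do and their mean reaches it too, limit read from the data; inconclusive = At least half of replicates reach the limit but their mean does not; inactive = Under half of replicates reach the limit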;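 also: higher means more ATP so stronger rescue from cytokine killing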
# Mdm2-MdmX conf: confirmation of human Mdm2/MdmX interaction inhibitors; shares compounds with Mdm2-MdmX inh; Mdm2-MdmX binding, luminescent assay; inhibition, % at 8 µM; 10,000 tested, 55% active; AID 489028; in the data active = inhibition above about 40%
# FLuc counter: inhibits full-length luciferase, flagging false Mdm2/MdmX hits. shares compounds with Mdm2-MdmX inh. SaOS-2 full-length luciferase counterscreen, luminescence. inhibition, % at 8 µM. 6,200 tested, 77% active. AID 504607;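 active = mean inhibition at 8 µM reaching about 37%, which flags the compound as non-specific, limit read from the data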;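 also: p53-null SaOS-2 cells with luciferase driven by a doxycycline-inducible promoter; compound on cells about two nights before reading with doxycycline added after day one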
# Hits are given with their value; - = inactive; ? = inconclusive; . = not tested or not shown.
SMILES,Calb FLC,Mdm2-MdmX inh,CSC inhib,MPTP block,Beta cell apopt,Mdm2-MdmX conf,FLuc counter
O=C(NCCN1CCNC1=O)C1CCC(=O)N(Cc2cccc(C(F)(F)F)c2)C1 (stereo not drawn),-,-,-,-,-,.,.
Cc1cc2cc3c(=O)[nH]c(=O)[nH]c3nc2cc1C,-,53.1,-,.,-,-,.
CCCCCc1c(CC)ncn1CCc1ccccc1OC,.,.,.,-,.,.,.
CC(C)n1cc(CN2CCC(C(=O)Nc3cccc(-c4cccc(Cl)c4)c3)CC2)cn1,-,99.4,-,-,-,47.3,66.3
CC(=O)Oc1cc2c(C(=O)NCCCN3CCOCC3)c(C)oc2c2ccccc12,-,51,-,-,.,-,.
O=C(COC(=O)c1cc([N+](=O)[O-])ccc1N1CCOCC1)Nc1ccc(Cl)cc1,-,-,-,-,.,.,.
CCNC(=S)Nc1ccc(C)c(S(=O)(=O)Nc2ccccc2OC)c1,-,-,-,-,-,.,.
COc1ccccc1Nc1nc(NCCO)nc(N)c1[N+](=O)[O-],-,62,-,-,-,-,.
CCCCCc1c(-c2ccc(Br)cc2)ncn1CCc1ccccc1OC,.,.,.,-,.,.,.
Cn1c(=O)[nH]c(=O)c2c1nc(N/N=C/c1ccncc1)n2Cc1ccc(F)cc1,-,-,-,-,-,.,.
COc1ccc(/C=C2\SC(=S)N(CCCC(=O)Nc3ccc(O)cc3)C2=O)cc1,-,76,-,-,-,66,54
COC(=O)c1sccc1NC(=O)c1c(F)c(F)c(F)c(F)c1F,-,74.7,-,-,-,-,.
O=C(CCC1COc2ccccc2O1)Nc1ccc(Cl)cn1 (stereo not drawn),.,67.1,-,-,-,44.8,83.6
CCC12C(=O)C(CC)(C(c3ccccc3)=C1c1ccccc1)[C@@H]1C(=O)N(c3ccc(C)cc3)C(=O)C12 (stereo partly drawn),-,-,-,-,-,.,.
Cc1ccc(-c2nn(-c3ccccc3)cc2/C=C(\C#N)C(=O)NCc2ccccc2)cc1,-,75,-,-,-,44,85
CC(C)N(Cc1ccccc1)C(=O)COC(=O)c1cnc(Cl)c(Cl)c1,.,63,.,-,-,-,.
CCCc1cc(=O)n2[nH]cc(-c3ccc(Cl)cc3)c2n1,-,55.1,94.9,-,79.9,53.1,-
COc1cc(OC)c(/C=C2\SC(=O)N(CC(=O)Nc3ccccc3F)C2=O)c(OC)c1,-,57,-,-,-,-,73
CN1C(=O)[C@H]2[C@@H](/C=C/c3ccccc3)N3C(=O)CN(Cc4ccc(-c5ccccc5)cc4)C(=O)[C@@]3(Cc3ccccc3)[C@H]2C1=O,-,-,-,-,-,.,.
O=C(Nc1nc(-c2ccccc2)cs1)C1CCCN(S(=O)(=O)c2ccccc2)C1 (stereo not drawn),-,78,.,-,.,65,79
COc1ccc(S(=O)(=O)Nc2ccc(C)cc2)cc1OC,-,-,-,-,-,.,.
O=C(OCn1ncc(Cl)c(Cl)c1=O)c1cccc(C(F)(F)F)c1,98,82,-,-,-,100,52
CC(C)(C)c1ccc(C(=O)Nc2ccc(Cl)cc2)cc1,-,-,-,-,-,.,.
Cc1ccc(OC(=O)c2oc3ccc(F)cc3c2C)c(C)c1,-,52,-,-,-,-,.
COc1ccc(C(=O)c2cnc3ccccc3c2-c2ccccc2)cc1,-,57,-,-,-,-,.
SMILES,Calb FLC,Mdm2-MdmX inh,CSC inhib,MPTP block,Beta cell apopt,Mdm2-MdmX conf,FLuc counter
COc1cccc(-c2cc3nc(NCc4ccccc4F)n(C)c(=O)c3s2)c1,.,.,.,-,.,.,.
CCCCNC(=O)C1c2ccccc2OCC(=O)N1CCCN1CCOCC1 (stereo not drawn),.,.,.,-,.,.,.
COc1ccc(C2CC(O)(c3ccccc3)Oc3c(C)ccc(C)c32)cc1 (stereo not drawn),-,50.8,.,-,-,-,.
Cc1nnc(SCC(=O)N2CCC(c3noc4ccc(F)cc34)CC2)s1,-,78,-,-,-,69,-
CC(C)(C)NC(=O)C[C@H]1C[C@H](C(=O)N2CCCCC2)[C@@]2(CCc3ccccc3)c3[nH]c4ccc(Cl)cc4c3CCN2C1=O,.,52,.,-,.,-,73
CN(C)C1=NC[C@H](Cc2ccccc2)N1CCC1CCCC1,.,-,-,-,-,.,.
COc1cc(OC)nc(Nc2nc(C(N)Cc3ccc(F)cc3)cs2)n1 (stereo not drawn),.,.,.,-,.,.,.
CC(C)c1cc(Cn2c3ccccc3c(=O)n2C(C)Cn2cc(-c3ccc(C(C)(C)C)cc3)nn2)on1 (stereo not drawn),.,.,.,-,.,.,.
COc1cc(/C=C/C(=O)c2ccc(F)cc2)cc(OC)c1OC,-,-,-,-,-,.,.
C=C(C)[C@@H]1CCC2(C(=O)O)CC[C@]3(C)[C@H](CC[C@@H]4[C@@]5(C)CCC(=O)C(C)(C)[C@@H]5CC[C@]43C)[C@@H]12 (stereo partly drawn),-,-,-,-,-,.,.
S=C(NCCc1ccccc1)Nc1ccccc1N1CCOCC1,-,-,-,-,-,.,.
COc1ccc(C2CC(c3ccccc3)=NN2C(=O)COC(=O)/C=C/c2ccc(O)c(OC)c2)cc1 (stereo not drawn),-,-,-,-,-,.,.
COc1ccc(-c2noc(CSc3nc4sc(C)c(C)c4c(=O)n3-c3ccccc3)n2)cc1OC,-,50.0,-,-,-,-,.
CCONc1ncnc2nonc12,?,-,-,-,-,.,.
CC(C)(C)c1cc2nc(NCCOc3ccccc3)ccn2n1,.,.,.,-,.,.,.
CN(C)CCNc1ncnc2c1sc1nc(-c3ccccc3)c3c(c12)CCCC3,-,100,-,-,-,70,41
COc1ccc(COC(=O)c2cc([N+](=O)[O-])ccc2N2CCOCC2)cc1F,-,72,-,-,-,78,125
COc1ccc(OC)c(/C=C/C(=O)c2ccc3c(c2)OCCO3)c1,-,76,-,-,-,-,.
CCCCC(c1nc2ccccc2[nH]1)n1c(=O)c(-c2ccccc2)nc2cc(C)c(C)cc21 (stereo not drawn),.,.,.,-,.,.,.
CN1CCN(c2ccccc2NC(=O)c2cc3c(s2)-c2ccccc2OC3)CC1,-,57,-,-,-,52,63
c1ccc2nc3c(nc2c1)[nH]c1ccccc13,-,-,-,-,.,.,.
O=C(C[C@H]1CC[C@@H](NC(=O)C2CC2)[C@@H](CO)O1)NCc1ccccc1Cl,.,.,.,-,.,.,.
CC1(C)CC(=O)C2=C(C1)N1C(=C(C#N)C2c2ccccc2Cl)N=C(N)c2ccccc21 (stereo not drawn),-,-,-,-,-,.,.
